Test results reported in PubChem BioAssay (NCI).
About 83,000 compounds went through this panel and 20% of them were active in at least one assay; those are over-represented in the sample as a whole.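 How to read the values: 0–100, growth inhibition (40 = 60% inhibited); 0, no net growth; -100 to 0, cell death (-40 = 40% of starting cells died; -100 = all dead).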 Activity calls are given as the source filed them.

Each compound was assayed on SNB-75 CNS (assay: NCI-60 one-dose screen, 48 h (100 = growth as untreated, 0 = no growth, -100 = all killed)). Details: 10 µM unless noted.
Experimental: Growth inhibition of the SNB-75 human tumor cell line is measured as a screen for anti-cancer activity. Cells are grown in 96 well plates and exposed to the test compound for 48 hours. Compounds are tested at a single concentration, which is 10^-5 M for most compounds. The reported endpoint is percent growth (GI% or GIPRCNT), where numbers from 0 - 100% represent growth inhibition, and numbers from -100% - 0 represent cell death. For example, a value of 40 represents 60% growth inhibition. A value of 0 means no net growth occurred over the course of the experiment. A value of -40 indicates 40% of cells at the beginning of the experiment died by the end of the experiment. A value of -100 means all cells are dead at the end of the experiment.
NCI-60 Human Tumor Cell Lines Screen was performed using the standard one-dose NCI protocol, which is described in more detail at https://dtp.cancer.gov/discovery_development/nci-60/default.htm.
Compounds with GIPRCNT values below 10 were considered active. Activity score was based on GIPRCNT using the following formula: […]
Score is 0 for GIPRCNT values of 100 or above, 50 for GIPRCNT values of 0, and 100 for GIPRCNT values of -100.

SMILES | growth
CCN(CC)CCCNc1cccc2c(SCc3ccccc3)ccnc12 | 87.1% (inactive)
COc1ccc(C2CC(=O)Nc3c2c(C)nn3-c2nc3ccccc3[nH]2)cc1 (stereo not given) | 103% (inactive)
COc1ccc(C(=O)COc2ccc(/C=C3\Oc4ccc(Cl)cc4C3=O)cc2)cc1 | 88.8% (inactive)
COc1cc2c(cc1O)CCc1cc(O)cc(OC)c1-2 | 91.9% (inactive)
COc1ccc(-c2nc(Nc3cc(C)[nH]n3)c3ccccc3n2)cc1 | -33.5% (active)
COc1ccc(-c2cc(=O)[nH]c3c(OC)c4ccccc4c(OC)c23)cc1 | 13.3% (inactive)
O=S(=O)(Nc1ccc(F)c(Cl)c1)c1ccc(-c2cnc(C3CC3)o2)cc1 | -14.4% (active)
O=C1c2cc3c(cc2-c2c1c1cc(F)c(F)cc1c(=O)n2C[C@H](O)CO)OCO3 | 4.14% (active)
CCC(=O)OCc1cccc(OC)c1 | 59.7% (inactive)
COc1cc(OC)c(/C=C/c2cc[n+](C)c3ccccc23)c(OC)c1 | -13.8% (active)
O=C1Nc2c(ccc(Cl)c2Cl)/C1=C/c1cc(Br)c(O)c(Br)c1 | 70.2% (inactive)
C=C1CCC2C3(C)COC(c4ccc(SC)cc4)OC3CCC2(C)C1C/C=C1/C(=O)OCC1O (stereo not given) | 73% (inactive)
O=C1c2cccnc2C(=O)c2c1c(C(=O)OCCN1CCCCC1)c1ccccn21 | -63.7% (active)
CC#Cc1nc2ccccc2c(=O)[nH]1 | -2.64% (active)
C=C1CCC2C3(C)COC(c4ccccc4Br)OC3CCC2(C)C1C/C=C1/C(=O)OCC1OC(C)=O (stereo not given) | -25.3% (active)
O=C1c2c[n+](Cc3ccccc3)ccc2-c2nc3ccccc3c3ccnc1c23 | -80.7% (active)
CC[C@H](Nc1nc(N)nc(C)c1C#N)c1nc2cccc(NCc3ccc(C(=O)NO)cc3)c2c(=O)n1-c1ccccc1 | 14.3% (inactive)
C/C(=C(/c1ccc(O)cc1)c1ccc(OCCN2CCCC2)cc1)c1ccccc1 | 46.1% (inactive)
COc1ccc2[nH]c(=O)c(/C=C/C(=O)c3ccc(Nc4nccc(-c5ccc6ccccc6c5)n4)cc3)cc2c1 | 95.7% (inactive)
NCCN1CCN(c2nccc(-c3ccc4ccccc4c3)n2)CC1 | 82.1% (inactive)

SMILES | growth
CCCCNc1ccc2c3c1cccc3c(=O)n1c3ccccc3nc21 | 73.4% (inactive)
COc1ccc(/C=C2\N=C3Sc4cc(Cl)ccc4C(=O)N3C2=O)cc1 | 76.8% (inactive)
Cc1cc(Cl)ccc1Nc1nc(C(F)(F)F)ccc1C(=O)N/N=C/c1ccc(F)cc1 | 42% (inactive)
N#Cc1ccc(NC(=O)Nc2ccc(Cc3ccc(NC(=O)Nc4ccc(C#N)cc4)cc3)cc2)cc1 | 83.3% (inactive)
C/C(=C(/c1ccc(O)cc1)c1ccc(OCCN(C)C)cc1)c1ccccc1 | 53.4% (inactive)
Nc1ccc2c(c1)C(=O)NC2=O | 75.8% (inactive)
Cc1ccc2c(c1)n([O-])c1cc(Cl)ccc1[n+]2=O | 91.3% (inactive)
COc1cc(OC)c(/C=C/C(=O)c2c(OC)cc(OC)cc2OC)c(OC)c1 | 13.7% (inactive)
O=C1C(Cl)=C(Cl)C(=O)c2c1nc1n2CCCC1 | 126% (inactive)
O=c1c2cccc3c(Nc4ccccn4)ccc(c32)c2nc3ccccc3n12 | 78.6% (inactive)
CC/C=C\C[C@H](O)C/C=C1/C(=O)C=C[C@@H]1C/C=C\CCCC(=O)NC | 62.5% (inactive)
CCCCCCCCCCCCCCCC[N+]1(CC)CCCC1 | -37% (active)
CCCCCCCCCCCCCCCC(=O)OCC1OC(n2cnc3c(=S)nc(N)[nH]c32)C(OC(=O)CCCCCCCCCCCCCCC)C1OC(=O)CCCCCCCCCCCCCCC (stereo not given) | 78.2% (inactive)
CCCCCCCCCCCCS(=O)CC(C)O (stereo not given) | 78.3% (inactive)
CCN(CC)c1ccc(/C=C/C2=[N+](C)c3ccccc3C2(C)C)cc1 | 26.4% (inactive)
CNC(=O)c1cc(Oc2ccc3nc(NC(=O)Nc4ccc(CN5CCOCC5)c(C(F)(F)F)c4)sc3c2)ccn1 | 59.4% (inactive)
Nc1nc(SCc2ccccc2)c2ncn(C3CCCC3)c2n1 | 126% (inactive)
Cc1ccc(S(=O)(=O)n2cc(-c3csc(-c4cn(C)c5ncccc45)n3)c3ccccc32)cc1 | 45.8% (inactive)
CCN(CC)Cc1cc(Nc2c3ccc(Cl)cc3nc3c(C)cccc23)ccc1O | -99.4% (active)
O=C(CN1CCOCC1)Nc1ccc(Cn2nnc3c2C(=O)c2nnn(Cc4ccc(NC(=O)CN5CCOCC5)cc4)c2C3=O)cc1 | -87.4% (active)
